Active and inactive are the calls of the source. The calls were made as follows: active = hit-call score of the fitted dose curve at least 0.9, where 1 is the maximum; inactive = score below 0.9.

CCAAT/enhancer-binding protein beta (Homo sapiens), sequence (P17676 whole entry, looked up): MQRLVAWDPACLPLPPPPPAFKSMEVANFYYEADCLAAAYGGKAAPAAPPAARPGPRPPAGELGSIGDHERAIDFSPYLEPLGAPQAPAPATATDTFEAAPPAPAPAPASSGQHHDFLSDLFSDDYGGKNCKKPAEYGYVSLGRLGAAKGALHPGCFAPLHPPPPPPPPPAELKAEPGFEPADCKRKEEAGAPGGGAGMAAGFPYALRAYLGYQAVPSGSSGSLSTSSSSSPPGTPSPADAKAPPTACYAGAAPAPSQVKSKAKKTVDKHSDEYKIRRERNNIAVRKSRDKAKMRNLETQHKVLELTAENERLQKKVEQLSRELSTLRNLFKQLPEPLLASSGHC
Aryl hydrocarbon receptor (Homo sapiens), sequence (P35869 whole entry, looked up): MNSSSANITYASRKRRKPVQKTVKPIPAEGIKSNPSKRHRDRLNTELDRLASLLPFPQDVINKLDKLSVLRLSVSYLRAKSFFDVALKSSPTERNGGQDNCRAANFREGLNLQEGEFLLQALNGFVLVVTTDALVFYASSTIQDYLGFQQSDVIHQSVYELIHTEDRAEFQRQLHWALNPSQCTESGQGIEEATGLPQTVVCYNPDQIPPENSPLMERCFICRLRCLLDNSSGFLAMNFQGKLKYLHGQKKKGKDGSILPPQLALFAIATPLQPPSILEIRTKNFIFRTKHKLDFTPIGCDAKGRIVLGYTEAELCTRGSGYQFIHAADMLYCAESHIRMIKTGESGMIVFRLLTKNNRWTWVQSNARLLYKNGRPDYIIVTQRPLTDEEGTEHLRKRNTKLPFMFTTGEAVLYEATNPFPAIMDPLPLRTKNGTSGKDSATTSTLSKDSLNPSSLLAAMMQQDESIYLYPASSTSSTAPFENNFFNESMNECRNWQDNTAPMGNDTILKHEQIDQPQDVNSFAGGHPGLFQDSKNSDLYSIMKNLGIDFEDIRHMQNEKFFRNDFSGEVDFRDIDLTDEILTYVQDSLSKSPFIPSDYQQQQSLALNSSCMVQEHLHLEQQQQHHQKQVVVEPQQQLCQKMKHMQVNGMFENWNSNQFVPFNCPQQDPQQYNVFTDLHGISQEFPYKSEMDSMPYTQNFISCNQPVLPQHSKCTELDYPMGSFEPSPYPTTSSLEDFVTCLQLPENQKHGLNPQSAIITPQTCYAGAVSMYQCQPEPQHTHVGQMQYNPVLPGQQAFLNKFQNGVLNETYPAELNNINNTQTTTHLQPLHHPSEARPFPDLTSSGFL

One experiment addresses CCAAT/enhancer-binding protein beta (Homo sapiens) (UniProt P17676). In words: ATG_C_EBP_CIS: Attagene CIS-FACTORIAL HepG2 Assay for human CCAAT/Enhancer Binding Protein (C/EBP) beta (AID 2282927). Conditions: HepG2 Attagene cis-factorial transcription factor reporter; actives raise or lower the signal. The procedure, abridged:
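RT-PCR/capillary electrophoresis fluorescence of reporter mRNA, 24 h post-dose, in HepG2 cells carrying transfected cis-promoter reporter units. Bidirectional curve fitting against DMSO baseline captures gain or loss of signal.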
Turning to `CCCCCCCCCCCC(C)=O`, the result was inactive.
On the same count and under the same terms, to `O=C1CCCCCCCCCCC1` belongs “inactive”; to `Nc1nc(N)nc(-c2ccccc2)n1`, “inactive”.
As to `CCOC(=O)C1=NOC(c2ccccc2)(c2ccccc2)C1`, the outcome was inactive.
The same measure, in the same setting: in the case of `Cc1c(O)cccc1O` it was “inactive”.

System in another experiment: not listed separately
In words: ATG_CMV_CIS: Attagene CIS-FACTORIAL HepG2 Assay for human CMV (Internal Marker) (AID 2282928).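 Also: endpoint acts as a background internal control marker rather than a target.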 Conditions: HepG2 CMV promoter reporter, transcription factor profiling; actives raise or lower the signal. The procedure, abridged:
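Endogenous transcription factor activity read in HepG2 via transfected cis-promoter reporter units. After 24 h dosing, reporter mRNA measured by RT-PCR/capillary electrophoresis; gain or loss of signal fit relative to DMSO.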
Regarding `CC(Cl)COP(=O)(OCC(C)Cl)OCC(C)Cl` (stereo unspecified), the compound was called inactive.
In the case of `CCCCCCC=O`, the call was inactive.
Turning to `CCCCCCOc1ccc(N)cc1`, the concentration at half-maximal activity (AC50) (commonly the midpoint of the concentration-response curve, whichever way the signal moves) is 155 µM (active).
The same measure, in the same setting: in the case of `C=CC(C)(CCC=C(C)C)OC(=O)C=Cc1ccccc1` (stereo unspecified) it was 84.2 µM (active).
In the case of `CCCCCCCCCCCCCC(=O)OC(C)C`, the compound was called inactive.
Same read-out and setting: to `CCCCCC(=O)OCC` belongs “inactive”; to `CCCCCCCOC(=O)c1ccc(O)cc1`, “inactive”; to `Cc1ccccc1CCO`, “inactive”.
Same read-out and setting: in the case of `CCC(C)N` (stereo unspecified) it was “inactive”; in that of `COC(OC)(C(=O)c1ccccc1)c1ccccc1`, “inactive”; in that of `[Cl][Eu]([Cl])[Cl]`, “inactive”.
The same measure, in the same setting: in the case of `Nc1ncnc2nc[nH]c12` it was “inactive”.
For the compound `COc1ccc(C(=O)/C(Br)=C\C(=O)O)cc1`, the half-maximal activity concentration (AC50) is 36 µM (active).
On the same count and under the same terms, to `CCN1CN(CC)CN(CC)C1` belongs 140 µM (active).
Regarding `CCOC(=O)c1ccc(C)cc1`, the compound was classed as inactive.
As for `Cc1ccc(S(=O)(=O)N=C=O)cc1`, the call was inactive.
`C=C(C)C1CC=C(C)CC1` (stereo unspecified): the outcome was inactive.
The same measure, in the same setting: to `Cc1ccc2c(c1)CCCN2` belongs “inactive”; to `COc1cc(C)ccc1O`, “inactive”.
With `C=CC(=O)OCCCCCCOC(=O)C=C`, the AC50 is 56.6 µM (active).
The same measure, in the same setting: to `c1ccc2sc(SSN3CCOCC3)nc2c1` belongs 64 µM (active).
As to `CCCCOCCOCCOC(C)=O`, the compound was called inactive.
The same measure, in the same setting: in the case of `CC(=O)OCCc1ccccc1` it was “inactive”.
On the same count and under the same terms, to `CC(C)CC(=O)OCc1ccccc1` belongs “inactive”.
With `CC(=O)OC/C=C(/C)CCC=C(C)C`, the call was inactive.
For the compound `CCCCCC1=CCCC1=O`, the compound was called inactive.
Same read-out and setting: in the case of `CCC(C)(O)CCCC(C)C` (stereo unspecified) it was “inactive”.
For `COc1ccc(C(=O)c2ccccc2)c(O)c1`, the AC50 is 79.6 µM (active).
In the case of `CC(C)(CO)COC(=O)C(C)(C)CO`, the result was inactive.
Same read-out and setting: to `Cc1c[nH]c(=O)[nH]c1=O` belongs “inactive”; to `CCOB(OCC)OCC`, “inactive”.
On the same count and under the same terms, to `CC(=O)CCC1=C(C)CCCC1(C)C` belongs “inactive”.
Turning to `CCCCCCCCCCCC(C)=O`, the AC50 is 124 µM (active).
On to `O=C1CCCCCCCCCCC1`, for which the call was inactive.
Same read-out and setting: in the case of `Nc1nc(N)nc(-c2ccccc2)n1` it was “inactive”.
As for `CCOC(=O)C1=NOC(c2ccccc2)(c2ccccc2)C1`, the outcome was inactive.
Consider `Cc1c(O)cccc1O`, for which the outcome was inactive.

System in another experiment: not listed separately
In words: ATG_DR4_LXR_CIS: Attagene CIS-FACTORIAL HepG2 Assay for human Liver X Receptor (LXR), DR4 submotif (AID 2282929). As to conditions: HepG2 Attagene DR4 cis-reporter, mRNA transcription; actives raise or lower the signal. The procedure, abridged:
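The endpoint is DR4-element-driven reporter transcripts after 24 h chemical exposure of transfected HepG2 cells. These were measured via RT-PCR and capillary electrophoresis, and gain or loss of signal was fitted relative to DMSO controls.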
Consider `CC(Cl)COP(=O)(OCC(C)Cl)OCC(C)Cl` (stereo unspecified), for which the result was inactive.
On the same count and under the same terms, in the case of `CCCCCCC=O` it was “inactive”.
Regarding `CCCCCCOc1ccc(N)cc1`, the AC50 was 159 µM (active).
On the same count and under the same terms, in the case of `C=CC(C)(CCC=C(C)C)OC(=O)C=Cc1ccccc1` (stereo unspecified) it was 27.1 µM (active).
Regarding `CCCCCCCCCCCCCC(=O)OC(C)C`, the compound was called inactive.
As for `CCCCCC(=O)OCC`, the call was inactive.
For the compound `CCCCCCCOC(=O)c1ccc(O)cc1`, the AC50 was 24.3 µM (active).
Consider `Cc1ccccc1CCO`, for which the result was inactive.
On the same count and under the same terms, in the case of `CCC(C)N` (stereo unspecified) it was “inactive”.
Take `COC(OC)(C(=O)c1ccccc1)c1ccccc1`: the half-maximal activity concentration (AC50) was 49.8 µM (active).
In the case of `[Cl][Eu]([Cl])[Cl]`, the outcome was inactive.
With `Nc1ncnc2nc[nH]c12`, the compound was classed as inactive.
As to `COc1ccc(C(=O)/C(Br)=C\C(=O)O)cc1`, the AC50 was 27.8 µM (active).
Still for that read-out and setting: to `CCN1CN(CC)CN(CC)C1` belongs 139 µM (active).
`CCOC(=O)c1ccc(C)cc1`: the compound was called inactive.
Still for that read-out and setting: to `Cc1ccc(S(=O)(=O)N=C=O)cc1` belongs “inactive”.
Still for that read-out and setting: in the case of `C=C(C)C1CC=C(C)CC1` (stereo unspecified) it was “inactive”; in that of `Cc1ccc2c(c1)CCCN2`, “inactive”; in that of `COc1cc(C)ccc1O`, “inactive”.
Turning to `C=CC(=O)OCCCCCCOC(=O)C=C`, the concentration at half-maximal activity (AC50) is 49.7 µM (active).
On the same count and under the same terms, to `c1ccc2sc(SSN3CCOCC3)nc2c1` belongs 100 µM (active).
As for `CCCCOCCOCCOC(C)=O`, the result was inactive.
Still for that read-out and setting: in the case of `CC(=O)OCCc1ccccc1` it was “inactive”.
The same measure, in the same setting: in the case of `CC(C)CC(=O)OCc1ccccc1` it was “inactive”; in that of `CC(=O)OC/C=C(/C)CCC=C(C)C`, “inactive”; in that of `CCCCCC1=CCCC1=O`, “inactive”.
Same read-out and setting: in the case of `CCC(C)(O)CCCC(C)C` (stereo unspecified) it was “inactive”.
As to `COc1ccc(C(=O)c2ccccc2)c(O)c1`, the AC50 is 115 µM (active).
Take `CC(C)(CO)COC(=O)C(C)(C)CO`: the result was inactive.
Same read-out and setting: in the case of `Cc1c[nH]c(=O)[nH]c1=O` it was “inactive”; in that of `CCOB(OCC)OCC`, “inactive”; in that of `CC(=O)CCC1=C(C)CCCC1(C)C`, “inactive”.
Take `CCCCCCCCCCCC(C)=O`: the concentration at half-maximal activity (AC50) is 136 µM (active).
Consider `O=C1CCCCCCCCCCC1`, for which the result was inactive.
On to `Nc1nc(N)nc(-c2ccccc2)n1`, for which the call was inactive.
Still for that read-out and setting: to `CCOC(=O)C1=NOC(c2ccccc2)(c2ccccc2)C1` belongs “inactive”; to `Cc1c(O)cccc1O`, “inactive”.

For the next experiment, the target named is Aryl hydrocarbon receptor (Homo sapiens) (UniProt P35869). The experiment is described as follows: ATG_Ahr_CIS: Attagene CIS-FACTORIAL HepG2 Assay for human Aryl Hydrocarbon Receptor (Ahr) (AID 2282930). As to conditions: HepG2 AhR cis-factorial reporter transcription; actives raise or lower the signal. In outline:
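HepG2 cells transiently transfected with cis-element-driven multiplexed reporter transcription units; endogenous transcription factor activity measured as reporter mRNA 24 h after dosing. RT-PCR, 6-FAM labelling, HpaI digestion, capillary electrophoresis; bidirectional fitting versus DMSO baseline.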
Consider `CC(Cl)COP(=O)(OCC(C)Cl)OCC(C)Cl` (stereo unspecified), for which the compound was called inactive.
On the same count and under the same terms, to `CCCCCCC=O` belongs “inactive”.
Same read-out and setting: to `CCCCCCOc1ccc(N)cc1` belongs “inactive”; to `C=CC(C)(CCC=C(C)C)OC(=O)C=Cc1ccccc1` (stereo unspecified), “inactive”.
Same read-out and setting: in the case of `CCCCCCCCCCCCCC(=O)OC(C)C` it was “inactive”; in that of `CCCCCC(=O)OCC`, “inactive”.
`CCCCCCCOC(=O)c1ccc(O)cc1`: the AC50 is 49.8 µM (active).
On to `Cc1ccccc1CCO`, for which the compound was called inactive.
`CCC(C)N` (stereo unspecified): the outcome was inactive.
On the same count and under the same terms, to `COC(OC)(C(=O)c1ccccc1)c1ccccc1` belongs “inactive”; to `[Cl][Eu]([Cl])[Cl]`, “inactive”.
Still for that read-out and setting: to `Nc1ncnc2nc[nH]c12` belongs “inactive”; to `COc1ccc(C(=O)/C(Br)=C\C(=O)O)cc1`, “inactive”.
For `CCN1CN(CC)CN(CC)C1`, the compound was classed as inactive.
On the same count and under the same terms, in the case of `CCOC(=O)c1ccc(C)cc1` it was “inactive”.
Still for that read-out and setting: in the case of `Cc1ccc(S(=O)(=O)N=C=O)cc1` it was “inactive”; in that of `C=C(C)C1CC=C(C)CC1` (stereo unspecified), “inactive”.
With `Cc1ccc2c(c1)CCCN2`, the concentration at half-maximal activity (AC50) was 20.2 µM (active).
In the case of `COc1cc(C)ccc1O`, the result was inactive.
Consider `C=CC(=O)OCCCCCCOC(=O)C=C`, for which the compound was classed as inactive.
With `c1ccc2sc(SSN3CCOCC3)nc2c1`, the AC50 was 3.45 µM (active).
As for `CCCCOCCOCCOC(C)=O`, the compound was classed as inactive.
The same measure, in the same setting: in the case of `CC(=O)OCCc1ccccc1` it was “inactive”; in that of `CC(C)CC(=O)OCc1ccccc1`, “inactive”; in that of `CC(=O)OC/C=C(/C)CCC=C(C)C`, “inactive”.
Regarding `CCCCCC1=CCCC1=O`, the call was inactive.
For `CCC(C)(O)CCCC(C)C` (stereo unspecified), the compound was called inactive.
Same read-out and setting: to `COc1ccc(C(=O)c2ccccc2)c(O)c1` belongs “inactive”; to `CC(C)(CO)COC(=O)C(C)(C)CO`, “inactive”; to `Cc1c[nH]c(=O)[nH]c1=O`, “inactive”.
Turning to `CCOB(OCC)OCC`, the call was inactive.
Consider `CC(=O)CCC1=C(C)CCCC1(C)C`, for which the result was inactive.
The same measure, in the same setting: to `CCCCCCCCCCCC(C)=O` belongs “inactive”.
On the same count and under the same terms, in the case of `O=C1CCCCCCCCCCC1` it was “inactive”; in that of `Nc1nc(N)nc(-c2ccccc2)n1`, “inactive”.
For `CCOC(=O)C1=NOC(c2ccccc2)(c2ccccc2)C1`, the call was inactive.
As for `Cc1c(O)cccc1O`, the AC50 is 37.8 µM (active).

These data come from PubChem BioAssay (EPA / NIEHS).
